{"source": "PubChem BioAssay AID1345085", "about": "(National Center for Advancing Translational Sciences (NCATS), 2018)", "note": "Results filed as inconclusive are left out. The source made the active and inactive calls. The call rests on the fitted dose curve; in most records, active means well fitted cell-killing curve with a large enough effect; inconclusive means small, poorly fitted or top-dose-only effect, or effect the other way; inactive means no such curve, though single readings can be large or run the other way. On the % scale 0 is the no-effect control and ±100 the full control effect; potency means the concentration at half of the fitted maximal effect."}
{"tested_on": "C33A", "assay": "Confirmatory qHTS for gynecologic anti-cancer compounds from libraries of approved drugs and bioactive compounds; further: nearly all actives have a fitted effect of over 55% in size", "conditions": "gynecologic cancer cell panel viability, ATPlite luminescence, 48 h; series mostly up to 57.6 µM; activity change, negative = viability loss: at the top concentration", "outline": "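1,000 cells/well; 16 h pre-incubation 37 C, 5% CO2; pin-transferred cpd in DMSO, 11 conc (1:3), 57.5 uM–0.977 nM; 48 h; ATPlite, 15 min RT; luminescence → IC50.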"}
{"smiles": "O=c1c2ccccc2nc2n1CCc1c-2[nH]c2ccccc12", "activity change, negative = viability loss": "17.7% (inactive)"}
{"smiles": "O=C(/C=C/c1cccc(S(=O)(=O)Nc2ccccc2)c1)NO", "Potency": "2.98 µM (active)"}
{"smiles": "Cc1cc(Nc2cc(N3CCN(C)CC3)nc(Sc3ccc(NC(=O)C4CC4)cc3)n2)n[nH]1", "activity change, negative = viability loss": "-16.6% (inactive)"}
{"smiles": "CS(=O)(=O)c1ccc(-c2cnc(N)c(C(=O)Nc3ccccc3)n2)cc1", "activity change, negative = viability loss": "-5.61% (inactive)"}
{"smiles": "CCN1C[C@H](C)n2c(c(O)c3c(=O)n(Cc4ccc(F)c(Cl)c4)nc(C(=O)NC)c32)C1=O", "activity change, negative = viability loss": "6.55% (inactive)"}
{"smiles": "O=C(NCC(O)CO)c1ccncc1Nc1ccc(I)cc1F", "note": "(configuration not stated)", "activity change, negative = viability loss": "-24% (inactive)"}
{"smiles": "FC(F)(F)c1ccc(/C=C/c2nc(COc3ccc(CCCCn4ccnn4)cc3)co2)cc1", "activity change, negative = viability loss": "-29.5% (inactive)"}
{"smiles": "COc1cc2nccc(Oc3ccc(NC(=O)C4(C(=O)Nc5ccc(F)cc5)CC4)cc3)c2cc1OC", "Potency": "15.3 µM (active)"}
{"smiles": "CCS(=O)(=O)c1cccc(-c2cc(C(=O)NC3CCN(C)CC3)c(C)c3[nH]c4ncc(C)cc4c23)c1", "Potency": "5.34 µM (active)"}
{"smiles": "Nc1ncnc2c1ncn2[C@@H]1O[C@H](CO)C[C@H]1O", "activity change, negative = viability loss": "19.3% (inactive)"}
{"smiles": "Cc1ccc(C(=O)N(CCCN)C(c2nc3cc(Cl)ccc3c(=O)n2Cc2ccccc2)C(C)C)cc1", "note": "(configuration not stated)", "Potency": "0.485 µM (active)"}
{"smiles": "CCCCc1oc2ccc(NS(C)(=O)=O)cc2c1C(=O)c1ccc(OCCCN(CCCC)CCCC)cc1", "Potency": "27.3 µM (active)"}
{"smiles": "Cc1cncc2cccc(S(=O)(=O)N3CCCN(C(=O)CN)C[C@@H]3C)c12", "activity change, negative = viability loss": "8.41% (inactive)"}
{"smiles": "Cn1cnc2c(F)c(Nc3ccc(Br)cc3Cl)c(C(=O)NOCCO)cc21", "activity change, negative = viability loss": "-14.7% (inactive)"}
{"smiles": "C#C[C@]1(O)CC[C@H]2[C@@H]3CCC4=CC(=O)CC[C@@H]4[C@H]3CC[C@@]21CC", "activity change, negative = viability loss": "-1.35% (inactive)"}
{"smiles": "Cc1cnc(Nc2cccc(CN3CCOCC3)c2)nc1Nc1cccc(S(=O)(=O)NC(C)(C)C)c1", "Potency": "24.3 µM (active)"}
{"smiles": "O=C(NOCC1CC1)c1ccc(F)c(F)c1Nc1ccc(I)cc1Cl", "activity change, negative = viability loss": "-18.5% (inactive)"}
{"smiles": "CN1CCN(Cc2ccc(NC(=O)Nc3ccc(Oc4cc(NC(=O)C5CC5)ncn4)cc3)cc2C(F)(F)F)CC1", "Potency": "7.69 µM (active)"}
{"smiles": "CNCc1ccc(-c2[nH]c3cc(F)cc4c3c2CCNC4=O)cc1", "activity change, negative = viability loss": "0.266% (inactive)"}
{"smiles": "CC(=O)Nc1cccc(-n2c(=O)n(C3CC3)c(=O)c3c(Nc4ccc(I)cc4F)n(C)c(=O)c(C)c32)c1", "activity change, negative = viability loss": "-5.55% (inactive)"}
{"smiles": "O=C(NOC[C@H](O)CO)c1ccc(F)c(F)c1Nc1ccc(I)cc1F", "activity change, negative = viability loss": "-1.8% (inactive)"}
{"smiles": "CN(C)C(CCOc1cccc2ccccc12)c1ccccc1", "note": "(configuration not stated)", "activity change, negative = viability loss": "-9.64% (inactive)"}
{"smiles": "COc1cc(F)c(F)c(Nc2ccc(I)cc2F)c1NS(=O)(=O)C1(CC(O)CO)CC1", "note": "(configuration not stated)", "activity change, negative = viability loss": "1.44% (inactive)"}
{"smiles": "Cc1c(C)n(Cc2ccc(-c3ccccc3C(=O)O)cc2)c2ccc(C(=O)N[C@@H](C)c3ccc([N+](=O)[O-])cc3)cc12", "activity change, negative = viability loss": "10.7% (inactive)"}
{"smiles": "COC(C(=O)N1Cc2[nH]nc(NC(=O)c3ccc(N4CCN(C)CC4)cc3)c2C1)c1ccccc1", "note": "(configuration not stated)", "activity change, negative = viability loss": "1.61% (inactive)"}
{"smiles": "Cc1ccn(-c2ccc(-c3ncco3)cc2)c(=O)c1-c1ccc2nc(N)ncc2c1", "activity change, negative = viability loss": "-9.79% (inactive)"}
{"smiles": "NS(=O)(=O)OC[C@@H]1C[C@@H](n2ccc3c(N[C@H]4CCc5ccccc54)ncnc32)C[C@@H]1O", "Potency": "4.85 µM (active)"}
{"smiles": "COc1cc2c(NC3CCN(C(C)C)CC3)nc(C3CCCCC3)nc2cc1OCCCN1CCCC1", "Potency": "15.3 µM (active)"}
{"smiles": "Nc1ccccc1NC(=O)c1ccc(CNc2nccc(-c3cccnc3)n2)cc1", "Potency": "3.06 µM (active)"}
{"smiles": "Nc1ccc(-c2ccc3ncc4ccc(=O)n(-c5cccc(C(F)(F)F)c5)c4c3c2)cn1", "Potency": "0.172 µM (active)"}
{"smiles": "CC1(C)[C@@H](O)CC[C@]2(C)[C@H]3C(=O)C=C4[C@@H]5C[C@@](C)(C(=O)O)CC[C@]5(C)CC[C@@]4(C)[C@]3(C)CC[C@@H]12", "activity change, negative = viability loss": "8.69% (inactive)"}
{"smiles": "OCCNC1CCCc2c1[nH]c1ccc(-c3ccccc3)cc21", "note": "(configuration not stated)", "Potency": "17.2 µM (active)"}
